Laboratory results: the supplement of paper PMC10681739

Key:
ETS1 [1] = molecular target: T1, ETS1 (UniProt P14921); test: ETS1 binding intensity (PBM fluorescence), ETS1 alone (arbitrary fluorescence units); higher = stronger binding; settings: ETS1 concentration 1 nM; RUNX1 concentration 0 nM
T1 sequence: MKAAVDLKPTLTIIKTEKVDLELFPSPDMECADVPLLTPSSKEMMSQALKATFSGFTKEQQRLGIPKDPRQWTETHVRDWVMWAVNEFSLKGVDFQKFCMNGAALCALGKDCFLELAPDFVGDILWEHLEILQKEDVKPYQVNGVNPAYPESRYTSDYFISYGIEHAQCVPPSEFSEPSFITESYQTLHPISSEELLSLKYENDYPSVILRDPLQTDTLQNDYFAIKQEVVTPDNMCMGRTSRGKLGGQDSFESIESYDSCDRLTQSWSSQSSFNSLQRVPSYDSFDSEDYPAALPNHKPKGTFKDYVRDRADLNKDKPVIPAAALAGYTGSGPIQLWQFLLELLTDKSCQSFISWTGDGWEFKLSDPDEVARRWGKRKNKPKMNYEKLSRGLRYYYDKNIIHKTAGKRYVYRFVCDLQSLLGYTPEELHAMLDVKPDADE

RUNX1 [2] = molecular target: RUNX1 (UniProt Q01196); test: RUNX1 binding intensity (PBM fluorescence), RUNX1 alone (arbitrary fluorescence units); higher = stronger binding; settings: RUNX1 concentration 2 nM; ETS1 concentration 0 nM
Protocol: (§1)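 Cooperative gcPBM on 36-bp genomic probes with neighbouring ETS1 and RUNX1 sites. Recombinant human RUNX1 (2 nM) was incubated alone or with ETS1 (25 nM) and detected with anti-RUNX1 antibody plus Alexa488 secondary. Values are medians over 4 replicate spots; the RUNX1+ETS1 data were normalised to the RUNX1-only data. The probes sit in constant array flanks that are not printed.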

ETS1 [3] = molecular target: T1, ETS1; test: ETS1 binding intensity (PBM fluorescence) in presence of RUNX1, normalised to ETS1-only experiment (arbitrary fluorescence units); higher = stronger binding; settings: ETS1 concentration 1 nM; RUNX1 concentration 25 nM
RUNX1 [4] = molecular target: RUNX1 (UniProt Q01196); test: RUNX1 binding intensity (PBM fluorescence) in presence of ETS1, normalised to RUNX1-only experiment (arbitrary fluorescence units); higher = stronger binding; settings: RUNX1 concentration 2 nM; ETS1 concentration 25 nM
Protocol: as §1
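Wherever RUNX1 binding intensity (PBM fluorescence) in presence of ETS1, normalised to RUNX1-only experiment is given: Full-length recombinant human ETS1 or RUNX1 bound to double-stranded 36-bp genomic probes on microarrays, detected by protein-specific primary antibody and Alexa488 secondary, spot fluorescence as median of four replicate spots.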
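Wherever RUNX1 binding intensity (PBM fluorescence), RUNX1 alone is given: Full-length recombinant human RUNX1 bound to double-stranded 36-bp genomic probes on a high-density microarray, scored as Alexa488 fluorescence per spot via anti-RUNX1 antibody, median of four replicate spots.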

RUNX1, sequence (Q01196 whole entry): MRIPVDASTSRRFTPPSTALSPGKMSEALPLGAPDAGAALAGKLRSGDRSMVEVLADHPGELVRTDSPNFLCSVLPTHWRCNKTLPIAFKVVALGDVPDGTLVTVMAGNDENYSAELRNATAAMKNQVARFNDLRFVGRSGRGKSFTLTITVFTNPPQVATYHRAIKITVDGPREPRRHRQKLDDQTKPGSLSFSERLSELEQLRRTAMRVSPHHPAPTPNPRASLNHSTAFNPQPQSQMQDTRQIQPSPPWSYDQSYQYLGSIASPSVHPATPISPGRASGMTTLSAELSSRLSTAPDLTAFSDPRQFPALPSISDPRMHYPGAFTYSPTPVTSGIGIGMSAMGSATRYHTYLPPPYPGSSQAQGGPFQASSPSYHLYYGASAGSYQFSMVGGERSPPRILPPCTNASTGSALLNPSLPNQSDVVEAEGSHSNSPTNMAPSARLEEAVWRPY

Row | Sequence | ETS1 binding intensity (ETS1 [1]) | RUNX1 binding intensity (RUNX1 [2]) | ETS1 binding intensity (ETS1 [3]) | RUNX1 binding intensity (RUNX1 [4])
1 | CGCCGGCTCCCGGATGTTGTGGGGATCAGCGCCCGC | 3270 | 771 | 3760 | 1260
2 | GAGGTGCCGGAAGCCAGTAGGTGGTTTTGGGTGCTA | 1530 | 695 | 2120 | 1180
3 | GTTGAGTAGTGACAGGAAGTGACCGCAAGGGGGCGC | 10700 | 1860 | 44800 | 3540
4 | CACCCGCCCCCCGGAAGTGCCGGTGGTTGGGCTCCG | 5120 | 703 | 7610 | 1540
5 | TGACAGACCCGGAAATAAGAGGAGACCACACACTTG | 1900 | 894 | 2660 | 1410
6 | CAACGGCGTAGCCGGAAGTCAGTGGTTTTCGCCCCA | 12100 | 721 | 18200 | 1650
7 | GTTCCTAGGCAGGCAGGATGTGGCTATAAGCTACAT | 4700 | 819 | 6220 | 1150
8 | AACCAATCGAGCGGAGGAAACCGCGGCGTTAGCGTG | 568 | 864 | 1020 | 840
9 | TACAGCCAGGAAATGGGGAGGGTGCTGCGGGCGGCA | 858 | 742 | 1680 | 917
10 | AACATCCTGTGTAAAGAGAATTGAATGTGGTTTTCT | 559 | 821 | 1360 | 2600
11 | GATGCTCTAACAGGAAGTGGGTTAAGGAGCTGCACT | 12200 | 673 | 14100 | 2390
12 | ACTGCACGGCTGGGAGGATGTGGTCACACACGCCAC | 1380 | 869 | 11400 | 1350
13 | ACGTACGGGATGTGGGAGGTTTGTTTTGACCACACC | 492 | 830 | 936 | 1160
14 | ACAAGGAGGAAAAGGAAATGAACCACGAATAGCAAA | 1220 | 817 | 1160 | 948
15 | TCTTTGAGAAGCGGATGTGGTAAACTTGCCTCTGTT | 5970 | 801 | 36600 | 10000
16 | CTAGCTGTGGACAGGAAACGAGTGGTTTTTGTGATC | 5270 | 740 | 8040 | 1400
17 | GAGCTAGCCACTTCCTCCCCCACAACTACACCCAGG | 814 | 976 | 914 | 3420
18 | CCCTTGCCAGAGGAAGCCACTGCCACCGCAGAAGCA | 417 | 970 | 1740 | 1080
19 | ACTGGCTTCACTTCCTCCGCGGTTCCTCGGAGCCGC | 497 | 917 | 514 | 1730
20 | GAAGTGAGGTCAGGATGTGGTGGGTGACCCCTGAAA | 911 | 768 | 1340 | 1090
21 | GGTCCCCCCGGTTCCGGCGCGGTTGAGGCCTTCGGT | 683 | 758 | 676 | 1170

Row | Sequence | ETS1 binding intensity (ETS1 [1]) | RUNX1 binding intensity (RUNX1 [2]) | ETS1 binding intensity (ETS1 [3]) | RUNX1 binding intensity (RUNX1 [4])
22 | AATGGGCTTGGTTTCCTGTGGGTTTGTAGCTTTGTA | 519 | 899 | 685 | 2120
23 | CAGGTGTTCAGGAAACAAAACCACAGACTTTTTCAC | 562 | 4690 | 2370 | 6800
24 | GGTCCGGATGTATAAAGCGCGGCCCCCTGCGGGGAG | 910 | 732 | 1020 | 997
25 | ATGCTAGAAAGCAGGAAGCCACAGACACGCCCCAAC | 1180 | 857 | 1120 | 875
26 | AGGCTCATTTCCTGTTTTCATGTGGTTTAGAGAAAA | 2630 | 1320 | 5130 | 3930
27 | CACCCTCAACTTCCTGACCCATAAACCACAAGCTAT | 468 | 6110 | 1810 | 13100
28 | GCAGAGAGGAAGTGTGGGGGTGGAGGAGGCCGCAGA | 681 | 828 | 973 | 1000
29 | GTTCTTCCACGTCCGCGTTACCCACAACGGCAGTGG | 564 | 1020 | 606 | 1090
30 | GGGCGGGTCAGCGGAAGTGAGGGCGGTTGAGGCTGG | 4740 | 742 | 4550 | 1320
31 | TTGTCGGGTATGGGATGTGGGCAGAGAGTATGATGG | 604 | 866 | 835 | 797
32 | GTGTTTCCTCTTTGTTTTGGGGCTGTGGTTGCCACA | 414 | 1330 | 600 | 3180
33 | CCCCTGCCCCTTCCTGGAAGGCTGCGGTGTAACACC | 435 | 978 | 704 | 1780
34 | GAGCTGCTCCGGAAGGGTGGTGTGTGGTCAACCTTG | 759 | 876 | 1520 | 1050
35 | GCCGATGAGGAAGTGAGGGCCAACCACACTGCTCAG | 544 | 878 | 673 | 749
36 | CGTGGCGGAAGCCGCGGGGACTGCGGGGGCGGAGTG | 537 | 924 | 528 | 893
37 | CTCAGCTCCGCGGAAGTTGCGGTAAGTGGAGCTTTG | 962 | 2210 | 8730 | 5790
38 | CCCACTTCCTGTCTGCTTCCCTCCACCGCTCAGACC | 2890 | 1890 | 2650 | 4290
39 | GCCCCAGCGTTTCCTCTTACCCACAATGCCCCGCCC | 794 | 1510 | 869 | 2330
40 | TTTGTAAGAGGAGGAAGTGGTTTGTAAGAGGAGAAA | 2180 | 835 | 3260 | 1270
41 | AGATGAGGAAGTTGGGGTTTAGAGTGGTTAAACTGT | 502 | 698 | 655 | 1020
